# Experimental data from PubChem BioAssay.
# Active and inactive are the calls of the source.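 Rule for the calls, unless noted: active = fluorescence slope after compound addition differing from the mean of all screened samples at 99.7% confidence, in either direction; inactive = the rest.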
# Assays:
# [1] = inhibitors of TNFa-induced NFkB p65 translocation, primary screen, imaging, HUVEC, MLSMR starter and 10KST1 sets (AID 438;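 active = inhibition above 20% together with a positive visual image hit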;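 note: compound added about 3h40 before a 20 min TNFalpha stimulation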;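 for inhibition: signal is the nuclear over cytoplasmic p65 intensity ratio per well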); conditions: HUVEC TNFa-induced p65 nuclear translocation; cell count: measured here: nuclei count (cytotoxicity indicator), at 2.08 µM; inhibition: at 2 µM, stronger effect = higher value, 0% TNFa-plus-vehicle, 100% no-TNFa wells
# [2] = reduction of polyQ htt aggregates in cells – imaging, exon1htt(103Q)mCFP cells, high-content imaging, primary screen (AID 483;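 active = visual image review flags a hit and inhibition of aggregation exceeds 20%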;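 note: compound exposure lasted 3 days before fixation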;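 for nuclei count: percent of the per-plate median nuclei count of sample wells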); conditions: exon1htt(103Q)mCFP cell line, aggregate imaging, at 2 µM; inhibition of aggregation: stronger effect = higher value; nuclei count: measured here: cell count, toxicity
# [3] = endothelial E-selectin expression blockers – imaging, HUVEC, immunofluorescence, MLSMR starter and 10KST1 sets, primary screen (AID 487;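 active = visually confirmed hit in the image check and inhibition above 20%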;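 for inhibition: signal is fraction of cell area covered by stained E-selectin grains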;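 for nuclei count: 100% = median nuclei count of all wells on the same plate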); conditions: HUVEC TNFalpha-induced E-selectin immunofluorescence imaging, at 2 µM; inhibition: stronger effect = higher value; nuclei count: measured here: cell number, toxicity
# [4] = molecular target: Voltage-gated potassium channel subunit beta-2 (Rattus norvegicus) (UniProt P62483); assay: inhibitors of rat Kvbeta2 reductase activity – biochemical, NADPH fluorescence, primary screen (AID 622;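 active = fluorescence slope higher than the sample average by over 3 SD, cut at about -0.22 in these data, passing the limit was not always enough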;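 note: slope of raw intensity against log time taken from 70 to 1610 s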); conditions: recombinant KvBeta, 4-cyanobenzaldehyde reduction, at 10 µM, stronger effect = higher value
# Sequence of Voltage-gated potassium channel subunit beta-2 (Rattus norvegicus) (P62483 whole entry, looked up): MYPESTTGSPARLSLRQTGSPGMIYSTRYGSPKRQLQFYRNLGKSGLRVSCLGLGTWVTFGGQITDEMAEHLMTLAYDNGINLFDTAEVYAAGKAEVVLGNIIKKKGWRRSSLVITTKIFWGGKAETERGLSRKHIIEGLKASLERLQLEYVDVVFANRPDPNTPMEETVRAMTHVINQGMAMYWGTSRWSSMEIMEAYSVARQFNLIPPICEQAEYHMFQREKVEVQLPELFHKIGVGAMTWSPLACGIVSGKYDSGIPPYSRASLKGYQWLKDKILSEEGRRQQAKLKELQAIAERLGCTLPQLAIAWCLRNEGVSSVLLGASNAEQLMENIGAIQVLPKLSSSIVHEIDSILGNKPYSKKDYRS
# [5] = molecular target: Voltage-gated potassium channel subunit beta-2 (Rattus norvegicus) (UniProt P62483); assay: enhancers of rat Kvbeta2 NADPH turnover – biochemical, NADPH fluorescence, primary screen (AID 623;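 active = NADPH fluorescence slope more negative than the mean of all samples by about 3 SD, 99.7% confidence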;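 note: fluorescence intensity change per second fitted from 20 to 320 s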); conditions: Recombinant KvBeta, NADPH fluorescence decrease slope, 10 min; at 10 µM; stronger effect = lower value
# [6] = molecular target: Alpha-2C adrenergic receptor (Homo sapiens) (UniProt P18825); assay: compounds altering alpha2C-coupled GIRK flux – cell-based, HEK293 alpha2C/GIRK1/2, thallium flux, primary screen (AID 624); conditions: thallium flux BTC fluorescence, at 10 µM, actives lie on both sides;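 note: slope of fluorescence ratio to pre-addition baseline per second over 15 to 24 s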
# Sequence of Alpha-2C adrenergic receptor (Homo sapiens) (P18825 whole entry, looked up): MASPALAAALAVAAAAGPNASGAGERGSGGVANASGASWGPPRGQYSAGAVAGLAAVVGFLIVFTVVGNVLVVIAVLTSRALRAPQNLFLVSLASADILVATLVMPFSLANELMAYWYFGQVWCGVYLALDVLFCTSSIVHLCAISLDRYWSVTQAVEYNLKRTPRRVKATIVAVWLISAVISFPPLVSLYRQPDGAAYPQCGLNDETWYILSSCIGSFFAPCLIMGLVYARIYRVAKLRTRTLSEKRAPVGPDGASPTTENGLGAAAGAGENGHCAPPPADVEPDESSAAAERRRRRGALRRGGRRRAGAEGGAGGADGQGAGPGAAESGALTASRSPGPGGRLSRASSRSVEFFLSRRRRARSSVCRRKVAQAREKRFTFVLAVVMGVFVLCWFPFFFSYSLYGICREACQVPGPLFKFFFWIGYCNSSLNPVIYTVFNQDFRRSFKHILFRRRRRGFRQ
# [7] = blockers of RIG-like receptor reporter activation – cell-based, Sendai virus stimulus, luciferase, 10K MLSCN set, TLR/RLR signaling modifier project, primary screen (AID 602276;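 active = inhibition at or above 50% at 10 µM; inactive = inhibition below 50%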;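 note: firefly luciferase from ISG56 promoter only with Renilla not read in this screen; 0% = Sendai virus plus DMSO and 100% = medium plus DMSO without virus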); conditions: HEK293 RL24 IRF3 luciferase reporter, at 10 µM, stronger effect = higher value
# [8] = TLR3 IRF3 reporter activation blockers – cell-based, poly I:C stimulus, luciferase, 10K MLSCN set, primary screen (AID 602277;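 active = inhibition of the reporter signal at or above 50%; inactive = inhibition below 50%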); conditions: HEK293-TLR3 RL24 IRF3 luciferase reporter, at 10 µM, stronger effect = higher value
Structure (SMILES),cell count [1],inhibition [1],inhibition of aggregation [2],nuclei count [2],inhibition [3],nuclei count [3],fluorescence slope [4],NADPH fluorescence slope [5],slope [6],inhibition [7],inhibition [8]
COC(=O)C(C#N)C(=C1C(=O)CC(C)(C)CC1=O)c1ccc(O)cc1 (stereo not drawn),315,1.2% (inactive),12% (inactive),92.7%,15% (inactive),109%,-0.319 (inactive),-2.3e-05 (inactive),0.00607 (inactive),9.88% (inactive),10.9% (inactive)
COc1cccc(C(=O)Nc2ccc(NC(C)=O)cn2)c1,759,-4.3% (inactive),-0.2% (inactive),96.3%,-84.7% (inactive),123%,-0.469 (inactive),-5.3e-05 (inactive),0.00617 (inactive),-36.2% (inactive),-56% (inactive)
Cc1cc(NC(=O)CSc2nccn2-c2ccc(Cl)cc2)no1,505,4.2% (inactive),-6.1% (inactive),106%,-65.5% (inactive),120%,-0.554 (inactive),-8.5e-06 (inactive),0.00588 (inactive),-5.68% (inactive),-15.6% (inactive)
c1ccc(N=P(c2nc3ccccc3o2)(N2CCOCC2)N2CCOCC2)cc1,547,-7.9% (inactive),23.4% (inactive),87.6%,-1.8% (inactive),107%,-0.497 (inactive),-1.9e-05 (inactive),0.00625 (inactive),3.09% (inactive),-19.6% (inactive)
OCc1nc2ccccc2n1CCCOc1ccccc1,291,-6% (inactive),11.9% (inactive),87%,-17.2% (inactive),96.5%,-0.382 (inactive),-5.7e-05 (inactive),0.00561 (inactive),-34.5% (inactive),-119% (inactive)
OC(CN1CCOCC1)Cn1c(-c2cccc(Cl)c2)nc2ccccc21 (stereo not drawn),500,-2.9% (inactive),-7.7% (inactive),108%,-39.6% (inactive),112%,-0.598 (inactive),1.9e-05 (inactive),0.00704 (inactive),10.2% (inactive),32.2% (inactive)
Cc1ccc(S(=O)(=O)N2CCN(C(=O)CN3CCOCC3)C2C(C)C)cc1 (stereo not drawn),309,-5% (inactive),-6.9% (inactive),105%,-99.4% (inactive),105%,-0.621 (inactive),6.8e-06 (inactive),0.0064 (inactive),4.53% (inactive),12.9% (inactive)
Cc1cc(/C=N/n2cnnc2)c(C)n1-c1cccc(Cl)c1,567,4.7% (inactive),31% (inactive),32.1%,40.1% (inactive),46%,-0.364 (inactive),-3.8e-05 (inactive),0.00449 (inactive),13.2% (inactive),21.5% (inactive)
CCOc1ccc(NCCC(=O)c2ccc3c(c2)OCO3)cc1,624,-5.4% (inactive),29.9% (inactive),96.9%,0% (inactive),103%,-0.326 (inactive),8.4e-06 (inactive),0.00304 (inactive),2.87% (inactive),12.5% (inactive)
CCCCn1c(SCC(=O)OCC)nc2c1c(=O)[nH]c(=O)n2C,611,-0.3% (inactive),5.2% (inactive),97.5%,7.7% (inactive),84.3%,-0.499 (inactive),-2.6e-05 (inactive),0.00682 (inactive),13.7% (inactive),21.6% (inactive)
CC(=O)N1c2c(cc(Br)cc2S(=O)(=O)NCC2COc3ccccc3O2)CC1C (stereo not drawn),651,-0.5% (inactive),19.1% (inactive),104%,-47.6% (inactive),116%,-0.53 (inactive),-7.4e-05 (inactive),0.00624 (inactive),13.1% (inactive),10.4% (inactive)
CCOC(=O)c1ccc(NC(=O)CSc2nnc(COc3ccccc3)n2C)cc1,393,2.5% (inactive),-6.7% (inactive),97.5%,-25.8% (inactive),122%,-0.455 (inactive),-5e-05 (inactive),0.00289 (inactive),-1.67% (inactive),29% (inactive)
COc1cccc(OCCSc2nnc3sc4ccccc4n23)c1,548,-6.3% (inactive),0.2% (inactive),89%,-24.1% (inactive),127%,-0.463 (inactive),-0.000108 (inactive),0.00727 (inactive),-10.1% (inactive),-31.6% (inactive)
CN(Cc1cccs1)CC(O)COCc1ccco1 (stereo not drawn),407,6% (inactive),-40.7% (inactive),116%,-28.9% (inactive),113%,-0.591 (inactive),-4.7e-05 (inactive),0.00778 (inactive),11.5% (inactive),23.9% (inactive)
O=C(NCc1nc2ccccc2[nH]1)c1ccco1,440,0.8% (inactive),1.3% (inactive),113%,-228% (inactive),140%,-0.38 (inactive),-5.6e-05 (inactive),0.00592 (inactive),-2.68% (inactive),-21.9% (inactive)
COc1ccc(-c2nnc3sc(C(C)N4C(=O)c5ccccc5C4=O)nn23)cc1 (stereo not drawn),528,-3.3% (inactive),2.3% (inactive),91.9%,-8.9% (inactive),105%,-0.45 (inactive),4.5e-05 (inactive),0.00329 (inactive),-9.81% (inactive),-4.7% (inactive)
COC(=O)CCC(=O)Nc1ccc(OC)cc1,418,0% (inactive),-15.3% (inactive),108%,31.8% (inactive),101%,-0.51 (inactive),-5.9e-05 (inactive),0.00654 (inactive),8.73% (inactive),19.4% (inactive)
O=C(OCc1nnc(-c2ccccc2)o1)c1ccc2ccccc2n1,457,-3.1% (inactive),-11.6% (inactive),95.8%,-165% (inactive),106%,-0.565 (inactive),7e-05 (inactive),0.00433 (inactive),-29.8% (inactive),-34.4% (inactive)
CC(=O)N1CCc2cc(S(=O)(=O)CCC(=O)Nc3cccc(F)c3)ccc21,331,-1.4% (inactive),0.3% (inactive),126%,-19.8% (inactive),112%,-0.369 (inactive),-4e-05 (inactive),0.00334 (inactive),7.41% (inactive),19.1% (inactive)
Cc1cccc(-n2ncc3c(N)ncnc32)c1,622,9.1% (inactive),-51.6% (inactive),6%,-12.6% (inactive),110%,-0.596 (inactive),-2.7e-05 (inactive),0.0039 (inactive),-20.5% (inactive),-80.6% (inactive)
CCCCc1ccc(NC(=O)C2CCCO2)cc1 (stereo not drawn),387,-1.8% (inactive),-7.2% (inactive),105%,-122% (inactive),98.5%,-0.376 (inactive),-3e-05 (inactive),0.00635 (inactive),-42.7% (inactive),-136% (inactive)
C=CCNC(=O)C1CC(=O)N(c2ccc(OCC(=O)Nc3ccc(OC)cc3)cc2)C1 (stereo not drawn),393,0.7% (inactive),7.7% (inactive),104%,-93.7% (inactive),128%,-0.339 (inactive),-4.8e-05 (inactive),0.00432 (inactive),5.59% (inactive),5.9% (inactive)
CC(C)(C)NC(=O)COC(=O)c1ccc(O)cc1,714,-6.7% (inactive),-18.1% (inactive),98.1%,10% (inactive),101%,-0.625 (inactive),7.6e-06 (inactive),0.00738 (inactive),-6.22% (inactive),-8.12% (inactive)
O=C(COC(=O)CCc1c[nH]c2ccccc12)NC1CCS(=O)(=O)C1 (stereo not drawn),473,4.7% (inactive),-7.7% (inactive),101%,-70.8% (inactive),113%,-0.57 (inactive),-1.6e-05 (inactive),0.00772 (inactive),4.42% (inactive),-2.03% (inactive)
Oc1ccc(C=Nc2cccc3ncccc23)c(O)c1,682,-40.5% (inactive),-10% (inactive),111%,-138% (inactive),118%,-0.483 (inactive),-2.5e-05 (inactive),0.00472 (inactive),11.3% (inactive),17.3% (inactive)
Cc1[nH]c2c(C)cccc2c(=O)c1Br,440,6.7% (inactive),12.7% (inactive),106%,30.1% (inactive),85.5%,-0.584 (inactive),-7.5e-05 (inactive),0.0031 (inactive),14.8% (inactive),7.69% (inactive)
O=C(CSc1nnc(-c2ccccc2)o1)NC1CCCCC1,355,0% (inactive),8% (inactive),109%,-10.5% (inactive),103%,-0.55 (inactive),2e-05 (inactive),0.0067 (inactive),5.13% (inactive),0.841% (inactive)
CC1(C)NC(=O)N(CC(O)COc2ccc(-c3ccccc3)cc2)C1=O (stereo not drawn),260,-0.5% (inactive),4.5% (inactive),89.9%,-18.2% (inactive),125%,-0.425 (inactive),-6.5e-05 (inactive),0.00308 (inactive),-15.6% (inactive),1.46% (inactive)
